Experimental findings from PubChem BioAssay (NCI) are described below.

SMILES strings stand for the structures. This is part of a sample that, as a whole, favours compounds with a hit. Of some 83,000 tested, about 20% had one in any assay.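 Plates (96-well) were seeded with cells, treated with compound at one concentration, and incubated for 48 hours before percent growth was determined.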 Unmarked numbers belong to inactive results. Calls of active or inactive are those of the source. Rule for the calls: active = growth percent below 10; inactive = the rest.

Common to all, as to experiment: NCI-60 one-dose screen, 48 h (100 = growth as untreated, 0 = no growth, -100 = all killed)
Holding throughout (conditions): 10 µM unless noted

The test system of assay [1] is DU-145 prostate.
Assay [2] relates to K-562 leukemia.
The subject of assay [3] is MALME-3M melanoma.
Assay [4] relates to MDA-MB-231 breast.
In assay [5] the test system is RXF 393 renal.
For assay [6], the system named is SF-268 CNS.
Assay [7] has as its system SF-295 CNS.
In assay [8] the test system is SF-539 CNS.
Assay [9] relates to UACC-257 melanoma.
Assay [10] deals with M14 melanoma.
Assay [11] has as its system HCT-15 colon.
In assay [12] the test system is HT29 colon.
Assay [13] has as its system SNB-75 CNS.
For assay [14], the system named is SNB-19 CNS.
In assay [15] the test system is U251 CNS.
The subject of assay [16] is PC-3 prostate.
Assay [17] relates to SK-MEL-5 melanoma.
In assay [18] the test system is UACC-62 melanoma.
The subject of assay [19] is LOX IMVI melanoma.
Assay [20] has as its system SK-MEL-28 melanoma.

As for `COC(=O)c1c2c(c(C)[n+]([O-])c1C)C(=O)C=C(NCc1cccc(Cl)c1)C2=O`, the growth in assay [1] was -98.3% (active); in [2], -1.12% (active); in assay [3], -96.9% (active); in assay [4] it was -27.3% (active); in assay [5] it was -32.1% (active); in assay [6] it was -0.347% (active). Moreover, the growth was -96% (active) in assay [7]; -91.7% (active) in assay [8]; -88.5% (active) in [9]; -79.6% (active) in [10]; -66.9% (active) in assay [11]; 3.61% (active) in [12]. In addition, the growth in [13] was -95.4% (active); in assay [14], -53.4% (active); in assay [15], -20.7% (active); in assay [16] it was -1.7% (active); in assay [17] it was -97.1% (active); in [18], -68% (active). In addition, the growth in assay [19] was -57.5% (active); in assay [20] it was -1.27% (active).

`COc1ccc(S(=O)(=O)ON=C2C=C(C)C(=O)C(C)=C2)cc1`: the growth in [1] was 101%; in assay [2] it was 48.7%; in assay [3], 102%; in assay [4], 62.5%; in assay [5], 81.6%; in assay [6], 92.6%. For the same compound, the growth in assay [7] is 93%; in assay [8], 94%; in [9], 98.6%; in assay [10] it was 99.9%; in [11], 85.9%; in assay [12] it was 93.3%. Further, the growth is 69.1% in [13]; 113% in [14]; 94.4% in assay [15]; 86% in assay [16]; 98.2% in assay [17]; 62% in assay [19]. In [20], the growth is 96.8%.

Regarding `O=C1/C(=C/c2ccc(Cl)cc2)N=C(c2ccccc2)N1CCc1cccs1`, the growth is 48.4% in [1]; 62.3% in assay [2]; 65% in assay [3]; 64.8% in assay [4]; 69.9% in assay [5]; 74.7% in [6]. Also, the growth in assay [7] was 51.5%; in [8], 40.3%; in assay [9], 56.3%; in assay [10], 42.2%; in assay [11], 10.2%; in assay [12], 0.797% (active). Also, the growth was 31.1% in assay [13]; 64.5% in [14]; 44.5% in assay [15]; 59% in assay [16]; 84.7% in assay [17]; 55.7% in [18]. Besides, the values for the growth in assay [19] and in assay [20] were 30.1% and 77.4%, respectively.

Take `COc1ccccc1CNCCCCCCCCCCCCN1C(=O)c2ccc3c4c(ccc(c24)C1=O)C(=O)N(CCCCCCCCCCCCNCc1ccccc1OC)C3=O`: the growth in [1] was 51.2%; in assay [2], 35.2%; in assay [3] it was 97.6%; in assay [4] it was 64.1%; in [5] it was -69.6% (active); in assay [6], 69.4%. Further, the growth is 49.4% in assay [7]; 1.92% (active) in [8]; 113% in assay [9]; 80.2% in [10]; 77.7% in [11]; 53.4% in [12]. Also, the growth is -13.3% (active) in [13]; 58.1% in assay [14]; -28.6% (active) in assay [15]; 27.7% in assay [16]; 78.4% in [17]; 105% in assay [18]. In addition, the growth in assay [19] is 56.4%; in [20], 81.1%.

Take `COc1cc(/C=C/C(=O)CC(=O)/C=C/c2cc(Br)c(OC)c(OC)c2)cc(Br)c1OC`: the growth in assay [1] is 108%; in assay [2] it was 73.3%; in assay [3], 96.6%; in [4], 101%; in assay [5], 114%; in assay [6] it was 104%. For the same compound, the growth in assay [7] is 102%; in assay [8], 102%; in assay [9], 93.1%; in assay [10], 96.9%; in assay [11], 109%; in assay [12], 103%. Besides, the growth in assay [13] was 93.7%; in [14] it was 99.8%; in assay [15], 105%; in [16], 105%; in assay [17], 108%; in assay [18], 101%. Moreover, the growth in assay [20] was 106%.

With `O=C(CC(O)c1ccccc1)Nc1ccccn1` (configuration not stated), the growth in assay [1] is 104%; in assay [2], 84.1%; in [3], 94.2%; in assay [4], 104%; in assay [5], 131%; in [6], 103%. The growth in [7] is 108%; in [8], 97.6%; in [9] it was 94.9%; in assay [10] it was 99.7%; in [11], 101%; in assay [12], 103%. Also, the growth was 85.9% in assay [13]; 92.1% in assay [14]; 102% in [15]; 93.2% in [16]; 116% in assay [17]; 98.4% in assay [19]. In assay [20], the growth was 103%.
